Only some compounds are listed: those with a hit (about 3.9% of all), similar ones and a draw of the others.
Cardio protect: cardioprotection against H2O2-induced cell death, primary screen, uHTS, H9c2 cells, ATPLite luminescence | H9c2 cardiomyocytes, H2O2 injury protection, 2 h | 360,000 tested, 0.63% active | protection from H2O2 cell death, % at 20 µM;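 active = compounds giving at least 50% protection of heart cells from peroxide-induced death in the single-dose screen, raw or plate-pattern-corrected value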
NTR1 ag: agonists of human NTR1, primary screen, imaging, U2OS cells, beta-arrestin-GFP, high content | activation, % at 20 µM | Neurotensin receptor type 1 (Homo sapiens), P30989 | NTR1-U2OS beta-arrestin-GFP spot imaging, agonist mode | 330,000 tested, 0.17% active;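 active = activation at or above 40% of the spot to cytoplasm intensity ratio, with at least 20 cells analyzed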
Target sequence (P30989 whole entry, looked up): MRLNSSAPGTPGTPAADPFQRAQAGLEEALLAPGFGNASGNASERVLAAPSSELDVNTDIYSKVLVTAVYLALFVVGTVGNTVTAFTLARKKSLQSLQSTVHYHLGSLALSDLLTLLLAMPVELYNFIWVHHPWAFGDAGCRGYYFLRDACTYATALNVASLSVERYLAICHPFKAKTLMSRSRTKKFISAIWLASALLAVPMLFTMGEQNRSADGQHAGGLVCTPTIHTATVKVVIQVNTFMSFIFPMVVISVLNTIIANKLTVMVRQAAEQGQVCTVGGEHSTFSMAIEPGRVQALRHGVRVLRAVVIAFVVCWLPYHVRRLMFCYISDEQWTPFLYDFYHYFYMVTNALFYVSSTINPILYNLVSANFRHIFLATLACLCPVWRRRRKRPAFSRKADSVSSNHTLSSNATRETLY
ALR H2O2 inh: inhibitors of human ALR sulfhydryl oxidase, primary screen, biochemical, H2O2 detection, HRP-luminol luminescence, single point; AID 485317, 2010; purified ALR, DTT oxidation; FAD-linked sulfhydryl oxidase ALR (Homo sapiens), P55789; inhibition, % (no concentration beside the values); 290,000 tested, 3.8% active;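 active = mean replicate inhibition above about 79%, with every replicate also reaching it, limit read from the data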
UBC9 SUMO inh: inhibitors of in vitro SUMOylation cascade, primary screen, biochemical, HTRF, uHTS. SUMO-conjugating enzyme UBC9 (Homo sapiens), P63279. HTRF SUMOylation assay, SAE1/SAE2 + UBC9. inhibition, % at 35 µM. 290,000 tested, 0.36% active. AID 2006, 2009; in the data active = inhibition above about 50%, passing the limit was not always enough
Target sequence (P63279 whole entry, looked up): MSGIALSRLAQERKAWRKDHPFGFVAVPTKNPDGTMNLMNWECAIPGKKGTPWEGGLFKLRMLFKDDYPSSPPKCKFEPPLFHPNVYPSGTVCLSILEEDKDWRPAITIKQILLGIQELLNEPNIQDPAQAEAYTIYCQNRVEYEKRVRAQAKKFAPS
Each line names hits and unclear results; the compound was inactive in the other large screens.

CN(CCN1CCOCC1)C(=O)c1cc(COc2ccc(F)c(F)c2)on1	none
CCc1nc2c(OCC(=O)c3ccc(F)cc3)cccn2c1N(C)C(=O)c1cccs1	none (no result: NTR1 ag, ALR H2O2 inh, UBC9 SUMO inh)
COc1cc(/C=N/NC(=O)c2nnn(-c3nonc3N)c2C(C)C)ccc1O	ALR H2O2 inh 99
O=C(CC(NCCc1ccccc1)C(=O)O)Nc1ccc(O)cc1 (stereo not given)	ALR H2O2 inh 91 (no result: Cardio protect)
CN1CCc2nc(SCc3ccc(C(C)(C)C)cc3)c(C#N)cc2C1	ALR H2O2 inh inconclusive
COCCn1c(=NC(=O)CSCC(=O)Nc2cc(C)on2)sc2cc(C(=O)OC)ccc21	ALR H2O2 inh 92
O=C1CSC(=Nc2ccc(O)cc2)N1c1ccc(O)cc1	ALR H2O2 inh 98.7
CCOC(=O)C(Cc1ccccc1)C(=O)Nc1ccc(N(CC)CC)cc1 (stereo not given)	ALR H2O2 inh 98.8
COc1ccc(-c2cnc3c(NC=O)cc(-c4cccc(NS(C)(=O)=O)c4)cn23)cc1OC	Cardio protect 105.0 (no result: NTR1 ag, ALR H2O2 inh, UBC9 SUMO inh)
O=C1c2c(O)cc(O)cc2O[C@@]12c1c(cc(O)c3c1O[C@H](c1ccc(O)cc1)[C@@H](O)C3)O[C@@H]2c1ccc(O)cc1	ALR H2O2 inh 99
COc1ccccc1/C=C/C(=O)NC(=S)NCC1CCCO1 (stereo not given)	none
Cc1ccc(C(=O)CSc2nc(N)cc(=O)[nH]2)cc1C	ALR H2O2 inh 99.1
Oc1ccc(NCc2ccccc2OCc2ccccc2)cc1	none
Cc1ccccc1-c1nc(CS(=O)CC(=O)NCCc2ccc(Cl)cc2)c(C)o1 (stereo not given)	ALR H2O2 inh 97.7
O=C(Nc1ccc2c(c1)CCC2)c1ccccc1	ALR H2O2 inh 93
Cc1ccc(C(=O)Nc2ccc(O)cc2C(=O)O)cc1	none
CN1c2ccccc2C(C)(C)C12C=Cc1cc(O)ccc1O2 (stereo not given)	ALR H2O2 inh 79.7
Cc1ccc(S(=O)(=O)N2CCN(C(=O)c3ccccn3)CC2)cc1	none
COc1ccc(S(=O)(=O)N2CCOCC2)cc1NS(=O)(=O)c1ccc(F)c(F)c1	none (no result: UBC9 SUMO inh)
CCOc1cc(-c2cc(-c3ccccc3)nc(N)c2C#N)ccc1O	ALR H2O2 inh 95
Cc1nc2ccccc2n1CC(O)COCC1CC=CCC1 (stereo not given)	none
CCOC(=O)C1CCN(c2c(N3CCN(Cc4ccccc4)CC3)c(=O)c2=O)CC1	none
O=C(Nc1cccnc1)c1ccc2ccccc2c1O	ALR H2O2 inh 91
COc1ccc(OCc2nnc(SCC(=O)Nc3nnc(C4CC4)s3)n2C)cc1	none
Cc1ccc(C)c2nc(N3CCCC3)c(C#N)cc12	none
Cc1cc(N)ccc1-n1nc2ccccc2n1	none (no result: UBC9 SUMO inh)
N#Cc1c(-c2ccccc2)nc(SCC(=O)N(c2ccccc2)c2ccccc2)[nH]c1=O	ALR H2O2 inh 98 (no result: NTR1 ag)
CCN1C/C(=C/c2ccc(OC)c(O)c2)C(=O)/C(=C/c2ccc(OC)c(O)c2)C1	ALR H2O2 inh 98
O=C(COc1coc(CN2CCN(c3ccccc3)CC2)cc1=O)Nc1ccccc1	none (no result: UBC9 SUMO inh)
COc1cc(/C=N/NC(=O)c2cccc([N+](=O)[O-])c2)ccc1O	ALR H2O2 inh 99.1
COc1ccc(C(=O)C[n+]2cc(-c3ccc(OC)cc3)n3c2CCCC3)cc1	none
Cc1cccc(C(=O)NC2CCCCCCC2)c1	none (no result: ALR H2O2 inh)
CCOc1ccccc1N1CCN(C(=O)c2c(Cl)cnn2C)CC1	none
COc1cc(/C=N/NC(=O)c2ccncc2)ccc1O	ALR H2O2 inh 99
CCCc1nc(SCC(=O)Nc2nc3c(s2)CCCC3)c2ccccc2n1	ALR H2O2 inh 98.6
CC12C(=O)N(c3nccs3)C(=O)C1(C)C1CCC2O1 (stereo not given)	none (no result: NTR1 ag, ALR H2O2 inh, UBC9 SUMO inh)
O=C(c1cc(-c2ccc(O)cc2)on1)N1CCN(c2ccc(F)cc2)CC1	ALR H2O2 inh 91
O=C(NCc1ccc(F)cc1)c1cc(C2CCCCN2S(=O)(=O)c2cccc3cccnc23)on1 (stereo not given)	none (no result: NTR1 ag, ALR H2O2 inh, UBC9 SUMO inh)
Cc1ccc(-n2c(SCC(=O)N3CC(=O)Nc4ccccc43)nc3ccccc3c2=O)cc1	ALR H2O2 inh 98.3
COc1ccccc1/C=C/C=N/NC(=O)c1ccccn1	none
CC1=CC=CC2=NC(=O)CC(C)(C(=O)N(CC(=O)NC(C)C)C3CCCC3)N12 (stereo not given)	none
CCOC(=O)N1CCN(C(=O)CS(=O)Cc2nc(-c3cccc(C)c3)oc2C)CC1 (stereo not given)	ALR H2O2 inh 99
Cc1ccc(N=Nc2c(C)[nH]n(C(N)=S)c2=O)cc1	none
c1ccc2c(c1)nc(Nc1ccc3c(c1)OCO3)c1nnnn12	Cardio protect 55.5
Cc1cc(-c2n[nH]c(=S)n2/N=C/c2cccc([N+](=O)[O-])c2)n[nH]1	ALR H2O2 inh 97.1
Cc1nn(C(C)C(=O)NCCCN2CCCC2)c(=O)c2nn(-c3ccccc3)c(C)c12 (stereo not given)	none
COc1ccc(-c2nnc3n2CCCCC3)cc1OC	none (no result: ALR H2O2 inh)
C=CCc1c(O)nc(SCC(=O)c2ccccc2)[nH]c1=O	ALR H2O2 inh 99
CC(=O)Nc1ccc(-c2csc(NNC(=O)c3ccccc3)n2)cc1	ALR H2O2 inh 99.5
COc1ccc(COC(=O)Nc2c(SC)nsc2SC)cc1	none
COc1ccc(/C=C/C(=O)NC(=S)NNC(=O)c2ccco2)cc1OC	ALR H2O2 inh 85
CC1(C(=O)NCc2cccc3ccccc23)CCN1C(=O)C1(c2ccccc2)CCCC1 (stereo not given)	none (no result: NTR1 ag, ALR H2O2 inh, UBC9 SUMO inh)
COC(=O)/C=C/C(=O)Nc1cccnc1	ALR H2O2 inh 95.2
CCOC(=O)Cc1csc(NC(=O)CCSc2ccccc2)n1	none (no result: ALR H2O2 inh)
CC(=O)Nc1ccc(-c2csc(N/N=C(/C)c3ccccc3)n2)cc1	ALR H2O2 inh 98.7
COc1ccc(NC(=S)N(Cc2cccnc2)Cc2cc3cc(OC)c(OC)cc3[nH]c2=O)cc1	Cardio protect 65.9
COC(=O)/C=C/C(=O)Nc1ccc(O)c(Cl)c1	ALR H2O2 inh 99.6
O=C(CC1C(=O)NCCN1Cc1ccc(F)cc1)NCCN1CCCc2ccccc21 (stereo not given)	ALR H2O2 inh 99
COc1ccc(NCc2nnc(SCC(=O)Nc3cccc(C)c3)o2)cc1	ALR H2O2 inh 98.9
CCn1cc(C(=O)NCc2ccc3c(c2)OCO3)c(=O)c2cc(S(=O)(=O)N3CCOCC3)ccc21	none
COc1ccc(-c2ocnc2C(=O)N2CCN(Cc3cccnc3)CC2)cc1	none
N=C(N)SCc1nc2ccccc2c(=O)n1-c1ccccc1Cl	none
COc1ccc2[nH]c(=O)c(CN(Cc3cccnc3)C(=O)Nc3ccccc3)cc2c1	none
COc1cccc(/C=N/Nc2nc(Nc3ccccc3)nc(-n3nc(C)cc3C)n2)c1O	Cardio protect 74.1 (no result: ALR H2O2 inh)
COC(=O)Sc1nnc(-c2ccc(Br)cc2)o1	ALR H2O2 inh 97.7 (no result: Cardio protect)
COc1ccc(OC)c(C(C)NS(=O)(=O)c2cccs2)c1 (stereo not given)	none (no result: UBC9 SUMO inh)
COc1ccc(CNC(=O)c2cccc(N(C)C)c2)cc1	ALR H2O2 inh 82.7
O=C(CCc1ccccc1)N/N=C\C1CC=CCC1 (stereo not given)	none
COC(=O)c1c(N)sc2c1CC(C)(C)OC2	ALR H2O2 inh 98
COc1cccc(NC(=S)NCCC(c2ccccc2)c2ccccc2)c1	none
CCOc1ccccc1C(=O)Nc1cc2c(cc1N1CCCC1)n(CC)c(=O)n2CC	ALR H2O2 inh 99
COc1ccc(N2CCN(C(=O)CCC(=O)N3CC(C)Oc4ccccc43)CC2)cc1 (stereo not given)	ALR H2O2 inh 78
O=C(Cc1ccc2c(c1)OCCO2)N1CCN(S(=O)(=O)c2cccc(C(F)(F)F)c2)CC1	ALR H2O2 inh 89.5

Source: PubChem
